# Experimental data reported in PMC7826789 (International Journal of Molecular Sciences, 2021).
# How the values were obtained:
# Conditions in all cases: Compound Concentration (nM):1000
# [1] = test system: WEE1
# [2] = test system: WEE2
# [3] = test system: WNK1
# [4] = test system: WNK2
# [5] = test system: WNK3
# [6] = test system: WNK4
# [7] = test system: T1, YANK1
# T1 construct: gene STK32A
# [8] = test system: T2, YANK2
# T2 construct: gene STK32B
# [9] = test system: T3, YANK3
# T3 construct: gene STK32C
# [10] = test system: T4, YES
# T4 construct: gene YES1
# 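Further: KINOMEscan scanMAX binding as percent activity remaining versus control; lower means stronger binding.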
SMILES,Percent Control [1] [%],Percent Control [2] [%],Percent Control [3] [%],Percent Control [4] [%],Percent Control [5] [%],Percent Control [6] [%],Percent Control [7] [%],Percent Control [8] [%],Percent Control [9] [%],Percent Control [10] [%]
NS(=O)(=O)c1ccc(N/N=C2\C(=O)Nc3ccc(-c4cnco4)cc32)cc1 [GW276655],88,72,87,100,56,100,56,100,63,69
COc1ccc2c(-c3ccnc(Nc4cccc(OC(F)(F)F)c4)n3)cnn2n1 [GW810372X],100,100,100,61,90,100,100,100,100,100
COc1cccc(-n2ncc3c(N/N=C/c4ccncc4)ncnc32)c1 [GW784752X],100,89,98,100,100,100,100,88,100,87
NS(=O)(=O)c1ccc(N/N=C2\C(=O)Nc3ccc(Cl)cc32)cc1 [GW280670X],100,100,99,100,100,100,100,100,100,100
NS(=O)(=O)c1ccc(N/N=C2\C(=O)Nc3ccc(C(=O)NCc4ccncc4)cc32)cc1 [GW300657X],93,59,92,78,95,73,100,100,100,100
COc1cc2ncnc(Nc3ccc4c(cnn4Cc4ccccc4)c3)c2cc1OC.Cl [GW282449A],100,100,94,100,100,100,100,100,100,67
CN1CCN(C(=O)c2ccc(NC(=O)Nc3ccc(N(C)c4ccnc(Nc5ccc(CS(C)(=O)=O)cc5)n4)cc3)cc2)CC1.Cl [GW830263A],100,99,94,67,93,100,68,100,100,96
CC(C)COC(=O)c1ccc2c(c1)/C(=C/Nc1ccc(S(N)(=O)=O)cc1)C(=O)N2 [GW416981X],100,100,100,100,100,100,100,100,100,100
CN(C)c1cc2c(Nc3ccc4c(cnn4Cc4ccccc4)c3)ncnc2cn1 [GW282974X],83,72,100,100,100,91,100,100,100,67
CC1=C(C(=O)Nc2ccc3[nH]ncc3c2)C(c2ccc(Cl)c(Cl)c2)CC(=O)N1 (stereo not shown) [GSK299115A],84,73,95,100,69,82,93,82,99,81
Cl.c1ccc(Cc2nc3ccc(Nc4ncnc5ccccc45)cc3[nH]2)cc1 [GR269666A],100,100,100,100,100,100,100,100,100,100
Nc1ncnc2occ(-c3ccc(NC(=O)Nc4cc(C(F)(F)F)ccc4F)cc3)c12 [GW770249X],100,100,96,100,100,100,99,100,100,98
C[C@@H](Oc1cc(-n2cnc3ccc(OC4CCN(C)CC4)cc32)sc1C(N)=O)c1ccccc1Cl [GSK579289A],40,87,32,7.1,26,2.7,77,100,100,87
COc1ccccc1-c1cc(/C=C2\C(=O)Nc3ncc(Br)cc32)cc(Br)c1O [GW442130X],100,100,100,100,98,100,92,94,100,100
O=C1Nc2ccc(C(=O)c3ccco3)cc2C1=Cc1cc(Cl)c(O)c(Cl)c1 [GW406108X],100,100,89,100,93,100,100,100,100,100
CC1=C(C(=O)Nc2ccc3[nH]ncc3c2)C(c2ccc3ccccc3c2)CC(=O)N1 (stereo not shown) [GSK270822A],93,62,92,85,86,76,83,88,96,68
COc1cc2ncn(-c3cc(O[C@H](C)c4ccccc4Cl)c(C(N)=O)s3)c2cc1OC [GSK237701A],100,76,2.9,6.1,0.8,11,91,100,92,87
COc1ccc2[nH]c3c4[nH]c5ccc(OC)cc5c4c4c(c3c2c1)C(=O)NC4=O [GW296115X],53,87,91,66,92,88,69,97,84,73
Cl.O=C(Nc1ccc(Oc2ccc3[nH]c(NC(=O)c4ccco4)nc3c2)cc1)Nc1cc(C(F)(F)F)ccc1F [GW683134A],100,100,90,100,100,100,82,100,100,61
COc1cc(N2CCN(C(C)C)CC2)ccc1Nc1nc(Nc2ccc(F)cc2C(=O)NC[C@@H](O)CO)c2cc[nH]c2n1 [GSK1392956A],96,100,92,100,100,69,100,100,100,99

SMILES,Percent Control [1] [%],Percent Control [2] [%],Percent Control [3] [%],Percent Control [4] [%],Percent Control [5] [%],Percent Control [6] [%],Percent Control [7] [%],Percent Control [8] [%],Percent Control [9] [%],Percent Control [10] [%]
CCS(=O)(=O)c1ccc(OC)c(Nc2ncc(-c3cccc(OC)c3)o2)c1 [GW580509X],100,100,99,100,100,100,100,100,100,74
COc1ccc2cc(-c3c(-c4ccncc4)nc(-c4ccc(S(C)(=O)=O)cc4C)n3C)ccc2c1 [SB-633825],86,53,97,78,92,72,41,26,70,46
CCS(=O)(=O)c1ccc(OC)c(Nc2ncc(-c3cccc(F)c3)o2)c1 [GW621970X],100,100,90,100,97,100,100,100,100,43
O=C(Nc1n[nH]c2nc(-c3ccc(O)cc3)c(Br)cc12)C1CC1 [SB-725317],100,100,84,98,100,98,100,100,100,100
NS(=O)(=O)c1ccc(Nc2ncc(-c3ccccc3)o2)cc1 [GW572399X],100,100,89,100,100,100,100,100,100,100
COc1ccc(COc2ccc(Cc3cnc(N)nc3N)cc2OC)cc1 [GW632580X],98,83,98,84,92,82,100,100,100,82
Cl.O=S1CCN(Cc2ccc(-c3ccc4ncnc(Nc5ccc(OCc6ccccc6)c(F)c5)c4c3)o2)CC1 [GW576924A],100,100,100,100,100,100,100,100,100,100
Cl.O=C(Nc1ccc(Oc2ccc3[nH]c(NC(=O)c4ccccc4)nc3c2)cc1)Nc1cc(C(F)(F)F)ccc1F [GW709042A],100,100,91,100,88,100,88,100,100,100
Cl.O=C(O[C@H]1CN[C@H](C#Cc2cc3ncnc(Nc4ccc5c(cnn5Cc5ccccc5)c4)c3s2)C1)N1CCOCC1 [GSK200398A],89,96,80,94,100,95,100,100,100,98
C/C(Nc1ccc(S(N)(=O)=O)cc1)=C1/C(=O)Nc2ccccc21 [GW335962X],100,95,90,93,100,100,100,100,88,100
COC(=O)Nc1nc2ccc(Oc3ccc(NC(=O)Nc4cc(C(F)(F)F)ccc4F)cc3)cc2s1.Cl [GW693917A],87,100,76,100,100,67,100,100,94,51
Cc1cc(O)cc(C)c1/C=C/c1cncc(C(N)=O)c1 [GW435821X],100,100,100,100,93,100,100,100,100,100
COc1cc(/C=N/Nc2ncnc3[nH]ncc23)ccc1O [GW578748X],100,80,100,70,64,100,100,100,100,87
COc1cccc(-c2c[nH]c3c(N/N=C/c4ccncc4)ncnc23)c1 [GW814408X],100,98,96,75,99,100,90,100,100,61
CCn1c(-c2nonc2N)nc2c(C#CC(C)(C)O)nc(OCCNC)cc21.Cl [GSK949675],92,100,100,100,100,51,87,89,100,100
NS(=O)(=O)c1ccc(N/N=C2\C(=O)Nc3ccc(C(=O)NCCc4c[nH]cn4)cc32)cc1 [GW300660X],100,100,100,100,95,100,100,100,100,100
COc1cc(C)c(N(C)C(=O)CN(C)C)cc1Nc1nc(Nc2cccc(F)c2C(N)=O)c2cc[nH]c2n1 [GSK2219385],100,90,100,100,100,81,87,100,85,96
CCc1ccc(Oc2nccc(-c3c(-c4ccc(F)cc4)ncn3C3CCNCC3)n2)cc1 [SB-242719],100,100,80,97,89,67,8.8,13,32,78
COc1cc(C=NNc2ncnc3c2cnn3-c2ccccc2)ccc1O [GW513184X],96,100,97,100,100,100,89,100,100,74
CN(C)CCNC(=O)Nc1ccc(N(C)c2ccnc(Nc3ccc(CS(C)(=O)=O)cc3)n2)cc1.Cl [GW830900A],94,88,92,64,99,100,68,100,100,77
